The results in this text go back to ChEMBL document CHEMBL4888484, “Replenishing the malaria drug discovery pipeline: Screening and hit evaluation of the MMV Hit Generation Library 1 (HGL1) against asexual blood stage Plasmodium falciparum ,using a nano luciferase reporter read-out” (2022).

Each structure is given as a SMILES string. The whole screen tested about 150,000 compounds, of which about 540 (0.36%) showed an effect of 50% or more. Only a selection was taken, and strong results are over-represented in it overall.

The test concerns Plasmodium falciparum. The experiment in a line: Primary screen in NF54 nanoGlo assay, in single point, at 2uM, 72h; a lower Z score goes with more inhibition. It counts as functional, Erythrocyte. The conditions noted are these: timepoint 72 hour.
Regarding `CCc1cc(C(=O)N2CC[C@@]3(CCCN(Cc4cccc(OC)c4)C3)C2)on1`, the “% Inhibition” value is listed as -5% and the Z score amounted to 0.79.

Take `COCCCN(CCC(=O)NCCc1ccccc1)C(=O)c1cc(C)oc1C`: the “% Inhibition” value is listed as 2% and the Z score worked out at -0.18.

Consider `CC1CCN(c2nccnc2Oc2ccc(C(=O)NCc3ccccc3Cl)cc2)CC1`, for which the “% Inhibition” value was 67% and the Z score is reported as -10.64.

As for `Nc1nc(N2CCN(Cc3ccc(F)cc3)CC2)cc([C@H]2C[C@@H](N)C2)n1`, the “% Inhibition” value is given as 16% and the Z score amounted to -2.35.

Take `COc1ccc2[nH]c3c(c2c1)CC(C(=O)O)NC3c1ccc(OC)c(CN2CCN(c3ccccc3F)CC2)c1` (configuration not stated): the “% Inhibition” value worked out at 74% and the Z score is recorded as -11.3.

`CCCCNC(=O)N1CC[C@H](c2ccn[nH]2)C1`: the “% Inhibition” value was -16% and the Z score is given as 1.68.

For the compound `Cc1nc2c(c(NC(=O)Cc3ccccc3)nn2C)c(C)c1Cl`, the “% Inhibition” value is recorded as -8% and the Z score came to 0.76.

With `CCn1cc(CN2CC[C@H]3C(=O)NCCCCCCN(Cc4ccncc4)[C@@H]3C2)c(C)n1`, the “% Inhibition” value is 2% and the Z score is -0.2.

Turning to `Cn1cc(C(=O)N[C@H]2CCN(c3ccc(F)c(Cl)c3)C2)cn1`, the “% Inhibition” value was -3% and the Z score is listed as 0.57.

With `O=C(CCC(=O)c1ccc2c(c1)OCCCO2)NCc1ccccc1`, the “% Inhibition” value is reported as -7% and the Z score was 1.26.

For `CC(C)ONC(=O)CCc1cccc(O)c1`, the “% Inhibition” value is reported as -11% and the Z score is 1.21.

`Cc1cnc(NC(=O)c2cccc3ccccc23)s1`: the “% Inhibition” value was -12% and the Z score is reported as 2.18.

For the compound `CCN(CC)C[C@H](O)COc1ccc(Cl)cc1Cl`, the “% Inhibition” value worked out at 9% and the Z score was -1.14.

Regarding `CCOC(=O)c1c(-c2ccccc2)n(C)c2cc(-c3cccnc3)c(O)cc12`, the “% Inhibition” value is 9% and the Z score is recorded as -1.7.

Regarding `CC(C)n1c(=O)c(NCc2cccc(C(F)(F)F)c2)nc2ccncc21`, the “% Inhibition” value was 24% and the Z score worked out at -2.33.

Take `Cc1cc(=O)c(C(=O)Nc2ccnc(NC(=O)OC(C)(C)C)c2)c[nH]1`: the “% Inhibition” value was -2% and the Z score is listed as 0.38.

Regarding `COc1ccc(-n2nc(C(=O)N3CCN(C)CC3)c(=O)n(Cc3cccc(C(F)(F)F)c3)c2=O)cc1OC`, the “% Inhibition” value came to -2% and the Z score is listed as 0.34.

With `Cc1cccc(CN2CCC[C@@](O)(CN3CCN(CC4CC4)CC3)C2=O)c1`, the “% Inhibition” value was -10% and the Z score is given as 1.1.

For the compound `COc1cccc(C(=O)N2CCC([C@]3(CCC(C)C)NC(=O)N(CCN(C)C)C3=O)CC2)c1OC`, the “% Inhibition” value is -8% and the Z score was 1.37.

In the case of `Cc1c2c(=O)n(-c3nc4ccccc4s3)n(Cc3ccc(F)cc3)c2cc(=O)n1CCCN1CCOCC1`, the “% Inhibition” value is on record as 32% and the Z score came out at -3.58.

For the compound `Cc1cc(-c2cncc(CN3CCC(C(N)=O)CC3)c2)ccc1F`, the “% Inhibition” value is on record as -2% and the Z score was determined as 0.18.

Turning to `N#Cc1nc2c(S(=O)(=O)c3ccccc3)c(N)n(Cc3ccc(Cl)cc3)c2nc1C#N`, the “% Inhibition” value was determined as -16% and the Z score is 2.57.

Consider `CCc1cccc(NC(=O)Cn2ccc3ccc(-c4nnc(C)o4)cc32)c1`, for which the “% Inhibition” value was 78% and the Z score is listed as -9.29.

For the compound `Cc1ccc(N2C(=O)C3C4C=CC(C4=C4CCCCC4)C3C2=O)cc1Cl` (configuration not stated), the “% Inhibition” value is on record as -11% and the Z score was found to be 1.34.

With `COc1ccc(NCC(=O)Nc2cc(C(F)(F)F)cc(NC(=O)CNc3ccc(OC)cc3)c2Cl)cc1`, the “% Inhibition” value is -10% and the Z score is 1.34.

Turning to `COc1nc(NC2CCS(=O)(=O)CC2)ncc1F`, the “% Inhibition” value worked out at 65% and the Z score was -7.11.

As for `CS(=O)(=O)CCc1ccc(N[C@H]2CCc3ccc(F)cc32)cc1`, the “% Inhibition” value came to -8% and the Z score is 1.03.

On to `CCc1nnc2c(S(=O)(=O)N(Cc3cccc(Cl)c3)c3ccccc3)cccn12`, for which the “% Inhibition” value is on record as -17% and the Z score is 2.2.

`CCOCCCNC(=O)C1CCN(C(=O)c2cc3oc(C)cc3n2Cc2c(F)cccc2Cl)CC1`: the “% Inhibition” value was found to be -1% and the Z score was 0.06.

With `CN1C(=O)c2ccccc2O[C@H]2CN(Cc3cc(-c4ccccc4)no3)C[C@H]21`, the “% Inhibition” value is reported as 4% and the Z score is recorded as -0.65.

As for `CCc1nnc(CNC(=O)C(=O)c2ccco2)o1`, the “% Inhibition” value is reported as -5% and the Z score is reported as 0.65.

`Cc1nc(CC(=O)NC[C@H](O)COc2ccc(F)cc2)cs1`: the “% Inhibition” value is given as -3% and the Z score was 0.65.

`CNc1nc(NCCc2ccccc2)nc2ccccc12`: the “% Inhibition” value came to 83% and the Z score was -8.48.

In the case of `Cc1nncn1C1CCN(S(=O)(=O)c2ccc(Cl)cc2)CC1`, the “% Inhibition” value is given as -11% and the Z score is given as 1.89.

For the compound `Cc1ccc2nc(CN3CCS(=O)(=O)C(C)C3C)cn2c1` (configuration not stated), the “% Inhibition” value was determined as -13% and the Z score is on record as 1.17.

`Cc1ccccc1C(=O)N(Cc1ccc(F)cc1)c1cccc(CC(=O)NCCN2CCCC2)c1`: the “% Inhibition” value is reported as 6% and the Z score amounted to -0.6.

On to `CN(Cc1cn(C)nn1)CC1CCOCC1`, for which the “% Inhibition” value is -11% and the Z score is on record as 2.06.

With `COc1ccc(-c2cc3n(n2)C[C@@](C)(C(=O)NCc2ccccc2)N(Cc2ccccc2Cl)C3=O)cc1`, the “% Inhibition” value was 17% and the Z score is reported as -2.69.

As for `CCN(C(=O)Cn1cc(-c2ccccc2)c2ncn(CC)c(=O)c21)c1ccccc1`, the “% Inhibition” value is on record as 78% and the Z score is reported as -9.77.

`CC(C)(N)c1ccc(Cl)c(Cl)c1`: the “% Inhibition” value is on record as -9% and the Z score turned out to be 1.19.

Consider `O=C(COc1ccccc1Cl)Nc1ccc(C2(c3ccc(NC(=O)COc4ccccc4Cl)cc3)c3ccccc3-c3ccccc32)cc1`, for which the “% Inhibition” value worked out at 38% and the Z score is -1.02.

By % Inhibition is commonly meant the change of the read-out against control, counted positive when it falls.
